According to paper PMC7819943, “Rice protein-binding microarrays: a tool to detect cis-acting elements near promoter regions in rice”:
The full ranking holds about 68,000 sequences; the median of “fluorescence intensity (a.u.)” is about 9,100, and the highest 2% start at about 16,000. The sample holds the highest values, similar sequences and a random draw of the others, so the mix is not that of the screen.

Each sequence was assayed against OsWRKY34 (Oryza sativa, UniProt Q0JBA9 1-250) (assay: protein-binding microarray (RPBM); PBS, 2% BSA, 51.3 ng/ul salmon testes DNA, 50 uM zinc acetate, 200 nM TF, 25 C, 1 h; high values mean tight binding). Conditions: protein: recombinant; tags: N-terminal polyhistidine and DsRed monomer fusion (pET32a); label: CyDye5-dUTP incorporated in the synthesized complementary strand; 3' TTTTT single-stranded linker to array surface; dsDNA, one strand shown.
Method in brief: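 Binding signal here means per-feature fluorescence intensity in arbitrary units. The values were read on an Axon 4000B scanner after a custom Agilent array, double-stranded by primer extension with Cy5-dUTP, was incubated with 200 nM protein at 25 °C for 1 h in PBS with 2% BSA, salmon testes DNA and 50 µM zinc acetate, then washed. The proteins were transcription factors with an N-terminal polyhistidine tag and DsRed, expressed in E. coli BL21-CodonPlus and purified on Ni–NTA.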

OsWRKY34, sequence (Q0JBA9 entry or part of it): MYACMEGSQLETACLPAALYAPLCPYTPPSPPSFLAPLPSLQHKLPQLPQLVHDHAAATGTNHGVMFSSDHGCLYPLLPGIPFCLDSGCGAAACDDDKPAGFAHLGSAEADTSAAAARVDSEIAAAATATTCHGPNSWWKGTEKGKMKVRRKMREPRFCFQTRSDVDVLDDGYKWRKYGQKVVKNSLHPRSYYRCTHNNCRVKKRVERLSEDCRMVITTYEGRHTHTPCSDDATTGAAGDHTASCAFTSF

| Sequence | binding signal |
| --- | --- |
| AAAAATATTTGACAGCGTTGACTTTTTAGTGCGTATTTGACGGAGTCACCTAGTGCAG | 42800 fluorescence intensity (a.u.) |
| CATCAGTTGGCGATTCCCGCTGTATCCTAGAATCTGCTGACGGAGTCACCTAGTGCAG | 65000 fluorescence intensity (a.u.) |
| TTTCCCACGTTTTGTCATTTTTTCAGCTATATATTAATTTCGGAGTCACCTAGTGCAG | 12000 fluorescence intensity (a.u.) |
| GGTTATGGTTCAATTCTAATGTTCCTTTGGTGTCACATTTCGGAGTCACCTAGTGCAG | 8200 fluorescence intensity (a.u.) |
| CGCTCGGCGGTGAGGTGGAGGTGGAGGTGGGTGGGAGATGCGGAGTCACCTAGTGCAG | 12900 fluorescence intensity (a.u.) |
| TGGCCGGAGAGGGGAGATGGGGAGATGGGGAGAGGGGAGGCGGAGTCACCTAGTGCAG | 9420 fluorescence intensity (a.u.) |
| GATAGTTGAGGGGTCGAGATTTTTGGTATTGCGGATTGGGCGGAGTCACCTAGTGCAG | 10400 fluorescence intensity (a.u.) |
| AAAGGAATGGCCCAAATAAACAAGTTTTTTCCTAAAATAACGGAGTCACCTAGTGCAG | 63000 fluorescence intensity (a.u.) |
| CGGTTGCGGGTGGGCAGCGGCAGCGTCGCCGGCTGGGGCGCGGAGTCACCTAGTGCAG | 9840 fluorescence intensity (a.u.) |
| TGGTGGCGGCGGTGGCAGTGGTGGTGTTGGGATTGGGGTACGGAGTCACCTAGTGCAG | 9230 fluorescence intensity (a.u.) |
| CTCGTTATATCTATTATAAATTTTTTAATATACATGTTATCGGAGTCACCTAGTGCAG | 9040 fluorescence intensity (a.u.) |
| CTACCAACCTGTTCATCATGGCCCGACTCCATTCATGTCACGGAGTCACCTAGTGCAG | 10300 fluorescence intensity (a.u.) |
| AATAGATCACCACATTCAATGCAGTTCTTCCGATTAAATTCGGAGTCACCTAGTGCAG | 9730 fluorescence intensity (a.u.) |
| TGTTTGCTTATTACTATTTTTTTTGGGGCGGGAAATTAAACGGAGTCACCTAGTGCAG | 14100 fluorescence intensity (a.u.) |
| CAGTTAGGGGTGGGCATTCGGTCAGACCGAAAAATTCGGTCGGAGTCACCTAGTGCAG | 15500 fluorescence intensity (a.u.) |
| CCTTATACTGTCTCACTTGTCTCACACTGAAACCGTTTTCCGGAGTCACCTAGTGCAG | 8410 fluorescence intensity (a.u.) |
| TTTCTTTTTCTTGGTTTTTTTTTGTCTTTTCTTCTTTTTCCGGAGTCACCTAGTGCAG | 18200 fluorescence intensity (a.u.) |
| TATATATATATATATATATATATATCTGATGCTCTCTTGCCGGAGTCACCTAGTGCAG | 31700 fluorescence intensity (a.u.) |
| CCAGACAGCTTCAGTTTGCAACGTACCCAAGTAAGAAACACGGAGTCACCTAGTGCAG | 9150 fluorescence intensity (a.u.) |
| TCTTAGACGGTCCTGACTCGAGGCCCATATATATGCTGGGCGGAGTCACCTAGTGCAG | 19900 fluorescence intensity (a.u.) |
| CTCTCCTCTCCTCGCTTCTTCGTCTCGCTTGCTCGCTCGCCGGAGTCACCTAGTGCAG | 8550 fluorescence intensity (a.u.) |
| ATGTACGACGCTATTGACTTTTTAACCAACGTTTGACTATCGGAGTCACCTAGTGCAG | 11000 fluorescence intensity (a.u.) |
| TTTGGGGTTTGAGAAGGTTGAGGAGGAGTTGGGAGGTTGACGGAGTCACCTAGTGCAG | 9580 fluorescence intensity (a.u.) |
